Compounds with a hit are over-represented: about 9.5% of the library has one in this group of screens.
Pf growth 48h = P. falciparum growth inhibition at 48 hours (one generation). hit rate 5.9% among 310,000. Potency, µM (series often up to 28.7 µM), for inactives: top-dose activity change, negative = inhibition, usual class: inhibitors. P. falciparum luciferase growth in erythrocytes, 48 h; further: on the % scale 0 is the no-effect control and ±100 the full control effect
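Luminescence readout; reporter = integrated firefly luciferase in P. falciparum. RBC culture at 2% hematocrit, 0.1% parasitemia final, 37 C/5% CO2; decreased signal taken as growth inhibition.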
NS1 function inh = blocks influenza NS1 protein function. Potency, µM (titrated, usually from 46.1 µM), for the others: at the highest dose activity, positive = more growth. hit rate 0.4% among 270,000. AID 2326; calls by dose curve; further: actives are rising curves; nearly all actives have a fitted effect of over 50% in size
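In this qHTS, NS1 from influenza A is expressed in budding yeast, where it slows growth. Cells are switched from glucose to 2% galactose medium (pH 6.0, -URA), treated with compound, and growth recovery is read at OD600.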
RE007 growth inh = less growth of the S. pombe RE007 Vpr strain; S. pombe RE007 Vpr strain, BacTiter-Glo ATP luminescence, 24 h; Potency, µM (doses to about 92.2 µM), without a hit: top-dose activity change, negative = less growth, actives largely listed as inhibitors; hit rate 0.21% among 360,000; AID 651644; active means well fitted falling curve with a large enough effect; inconclusive means small, poorly fitted or top-dose-only effect; inactive means no such curve, though single readings can be large or run the other way; further: on the % scale 0 is the no-effect control and ±100 the full control effect; nearly all actives have a fitted effect of over 50% in size
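Fission yeast RE007 carrying one integrated HIV-1 vpr copy, seeded at OD 0.01 in PMG+AL medium with 23 nL pinned compound. Grown 24 h at 30 degrees; viability read by BacTiter-Glo luminescence after 5 min.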
Pf growth 96h = P. falciparum growth inhibition at 96 hours | Potency, µM (highest dose often 28.7 µM), for inactives: top-dose activity change, negative = inhibition, actives largely listed as inhibitors | P. falciparum luciferase reporter growth, 96 h | hit rate 6.9% among 320,000 | AID 504834; further: on the % scale 0 is the no-effect control and ±100 the full control effect
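Plates of compound plus infected erythrocytes (2% hematocrit, 0.05% parasitemia final) incubate 96 hours, 37 C, 5% CO2. Detection reagent added; reduced luminescence from the parasites' luciferase reporter flags inhibition.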
SARS PLpro yeast = blocks SARS-CoV papain-like protease in a yeast assay. Potency, µM (highest dose often 32.9 µM), for inactives: at the top dose activity, positive = growth rescue, hits mostly activators. hit rate 0.19% among 330,000. S. cerevisiae expressing SARS-CoV PLpro, growth rescue; calls by dose curve; further: 0% is about no effect; nearly all actives have a fitted effect of over 55% in size
* marks the source's active call; other numbers are inactive results; ? = inconclusive; · = no result shown; [ ] = another dose, or the depositor's remark. Unless noted, the call rests on the fitted dose curve; in most records, active means well fitted inhibition curve with a large enough effect; inconclusive means small, poorly fitted or top-dose-only effect, or another doubt; inactive means no such curve, though single readings can be large or run the other way. Potency means the concentration at half of the fitted maximal effect.

SMILES	Pf growth 48h	NS1 function inh	RE007 growth inh	Pf growth 96h	SARS PLpro yeast
CC[C@@H](C)[C@H](CN[C@H](CNC)C(C)C)NC[C@@H](C)c1ccc(CC(C)C)cc1	?	-9%	-3%	?	0%
Cc1ccc(NC(=O)c2cc(C(=O)c3cc(Cl)ccc3O)cn(-c3ccc(C)cc3)c2=O)cc1	0.33µM*	23%	·	0.19µM*	?
CCC(C(=O)O)n1nnc(-c2ccc(-c3ccc(OC)cc3)cc2)n1 (stereo not drawn)	47%	4%	-2%	·	1%
O=C(Nc1ccc(C(F)(F)F)cc1)C1=NN(C2CCS(=O)(=O)C2)C(=O)CC1 (stereo not drawn)	?	·	6%	?	3%[6.58 µM]
CCN1CCN(c2nc(C)nc3c2sc(=S)n3C)CC1	-29%	-9%	-5%	3.7µM*	-18%
COc1ccc(CCN(C)Cc2cccc3ccccc23)cc1OC	?	7%	-8%	6%	5%
CCOC(=O)c1c(-c2ccc(C)o2)csc1NC(=S)NC(=O)c1cccs1	?	11%	-3%	?	-8%
COc1cccc(CN2CCC2(C)C(=O)Nc2ccc(C)c(O)c2)c1F (stereo not drawn)	·	·	-11%[18.4 µM]	·	·
CCOC(=O)CSc1c(-c2ccccc2)c2cc(Cl)ccc2[nH]c1=O	-10%	-16%	6%	?	0%
CC12CCC(C(=O)NC3CCCCC3)([C@H](Br)C1=O)C2(C)C (stereo partly drawn)	38%	1%	9%	29%	0%
CCOc1ccc(NC(=O)C2C3CC/C=C\CCC32)cc1 (stereo not drawn)	77%	-31%	12%	?	2%
CC(=O)c1ccc(NC(=O)C(C)Sc2nnc(-c3ccncc3)n2C2CC2)cc1 (stereo not drawn)	·	·	5%	·	-4%
Cc1ccc2nsnc2c1NC(=O)CCl	?	2%	3%	?	5%
Cc1ccccc1-c1nnc(SCC(=O)Nc2cccnc2Cl)o1	·	·	2%	·	4%
C[C@@]12CCC=C[C@H]1[C@H](c1ccc3ccccc3c1Br)N(Cc1ccccc1)C2=O	9.3µM*	17%	11%	10µM*	8%
COC(=O)[C@@]12OC[C@]34[C@H]([C@@H](O)[C@@H]1O)[C@@]1(C)C(=O)C(O[C@@H]5OC(CO)[C@@H](O)[C@@H](O)[C@@H]5O)=C[C@@H](C)[C@@H]1C[C@H]3OC(=O)[C@H](OC(=O)/C=C(\C)C(C)(C)OC(C)=O)[C@@H]24 (stereo partly drawn)	2.6µM*	·	24%	4.7µM*	1%
CC1CC(NC(=O)c2c(O)nc3sccn3c2=O)CC(C)(C)C1 (stereo not drawn)	13µM*	·	-11%	?	0%
Cc1cc(C)cc(NC(=O)Cn2nnc(C(=O)NCc3ccc4c(c3)OCO4)c2N)c1	32%	-7%	-5%	0.1µM*	0%
CC(C)CC(NC(=O)C(NC(=O)OC(C)(C)C)C(C)C)C(=O)NC(CCC(=O)OCc1ccccc1)C(N)=O (stereo not drawn)	1.9µM*	11%	7%	?	0%
O=C1c2oc3ccc(Cl)cc3c(=O)c2C(c2cccc(Br)c2)N1CCO (stereo not drawn)	12µM*	-26%	-1%	1%[5.75 µM]	-1%
O=C(Nc1ccc(Cl)cc1)c1cc(S(=O)(=O)Nc2ccccn2)ccc1Cl	0%	3%	-18%	31%	2%
CC(C)NC(=O)C1(C)CN(S(C)(=O)=O)CC(=O)N1CCc1ccc(O)cc1 (stereo not drawn)	·	·	-4%	·	·
O=C(Cn1cc[n+](CC(=O)c2ccccc2)c1)c1ccccc1	1µM*	?	-3%	?	3%
CCNC(=S)N/N=C/c1cc(C)n(-c2ccc(Cl)cc2)c1C	16%	·	11%	?	-4%
Cc1ccccc1NC(=O)c1cc[n+]([O-])cc1	1%	10%	-1%	25%	·
SMILES	Pf growth 48h	NS1 function inh	RE007 growth inh	Pf growth 96h	SARS PLpro yeast
Cc1ccc2[nH]c(=O)c(C(c3nnnn3CC3CCCO3)N3CCc4ccccc4C3)cc2c1 (stereo not drawn)	-13%	3%	4%	14%	1%
CC1(C)CC(NS(=O)(=O)c2ccc(C(C)(C)C)cc2)CC(C)(C)N1	3%	0%	0%	296%	2%
COCC1CCN(C(=O)c2ccc3oc(CCc4ccccc4)nc3c2)C1 (stereo not drawn)	·	·	20%	·	·
O=C(c1ccc(Oc2cc(Cl)cc(Cl)c2)o1)N1CCCCC1	18%	-3%	17%	26%	-1%
CC(Sc1nc2ccccc2c(=O)n1C)C(=O)N(C)C1CCCCC1 (stereo not drawn)	1.9µM*	·	10%	?	-2%
NC(=O)c1ccccc1NC(=O)C1CCCO1 (stereo not drawn)	1%	4%	-4%	10µM*	8%
COC(=O)c1ccc(C23CC4(C2)[C@H](CN(Cc2ccc(-c5ccccc5)cc2)[C@@H]4c2ccccc2)C3c2ccc(Cl)nc2)cc1 (stereo partly drawn)	12µM*	?	-18%	?	0%
COc1ccc(C(=O)Cn2nnc(-c3ccccc3NC(=O)C3CC3)n2)cc1	12µM*	-5%	11%	?	2%
CCc1ccc2oc(=O)cc(CN3CCCCC3)c2c1	12µM*	0%	0%	5.2µM*	1%
CC(C)NC(=S)N/N=C/C1=CCC2CC1C2(C)C (stereo not drawn)	13µM*	-2%	·	?	-32%
CCOc1ccc(NC(=O)c2cccc(-n3cccc3)c2)cc1S(=O)(=O)N1CCOCC1	?	·	·	-52%	4%
CCOc1cc(NC(=O)c2ccccn2)c(OCC)cc1NC(=O)CC(C)C	13µM*	4%	6%	3.7µM*	-2%
CCOC(=O)N1CCN(C(=O)CNC(=O)c2nn(-c3ccc(OC)cc3OC)c(=O)c3ccccc23)CC1	?	1%	3%	1µM*	-4%
CN(CC(=O)NCCc1ccccc1)S(=O)(=O)c1cccc2nsnc12	-14%	8%	-1%	8.3µM*	15%
Cc1ccc(N=N/C(=C\O)C(=O)c2ccncc2)cc1	·	-40%	20µM*	?	-12%
Cc1ncc(CN2CCN(C(C)C)C(CCO)C2)s1 (stereo not drawn)	30%	-1%	-2%	-24%	0%
COc1ccc(NC(=O)C/C(C)=N/NC(=O)c2ccccn2)c(OC)c1	10%	-16%	-3%	13µM*	6%
Cc1ccc2nc(-c3cccc(SC4CCCCC4)c3)c(NCc3ccccc3)n2c1	·	·	-20%	·	1%
O=C(CCN1CCCCCC1)Nc1cccc(Cl)c1	9%	2%	7%	2.1µM*	-5%
COc1ccccc1N1CCN(C(=O)CCCn2nc(C)c([N+](=O)[O-])c2C)CC1	5%	-3%	0%	10µM*	1%
CC1(C)Cc2cccc(Oc3cc(NN4CCCCC4)c([N+](=O)[O-])cc3[N+](=O)[O-])c2O1	?	4%	-2%	1.5µM*	-1%
c1ccc(C(Cc2nc(-c3ccncc3)no2)c2ccccc2)cc1	7.4µM*	-75%	11%	-1%	-6%
CCc1ccc(N(C)S(=O)(=O)c2ccc3[nH]cc(C(=O)NCCN4CCOCC4)c(=O)c3c2)cc1	·	-2%	-14%	?	0%

High-throughput results: PubChem BioAssay, National Center for Advancing Translational Sciences (NCATS)
